Whole data set: some 33,000 sequences, median “E-score (-0.5 to 0.5)” near -0.035, cut for the highest 2% near 0.35. For the sample, the highest values were picked, then their nearest neighbours and some sequences at random.
What follows are sequences tested against T1, Pdr3 (UniProt P33200) (assay: PBM E-score (8-mer binding enrichment) (E-score (-0.5 to 0.5)); higher = stronger / more preferred TF binding). Conditions: protein concentration: 200 nM; construct: GST-full length.
T1 sequence: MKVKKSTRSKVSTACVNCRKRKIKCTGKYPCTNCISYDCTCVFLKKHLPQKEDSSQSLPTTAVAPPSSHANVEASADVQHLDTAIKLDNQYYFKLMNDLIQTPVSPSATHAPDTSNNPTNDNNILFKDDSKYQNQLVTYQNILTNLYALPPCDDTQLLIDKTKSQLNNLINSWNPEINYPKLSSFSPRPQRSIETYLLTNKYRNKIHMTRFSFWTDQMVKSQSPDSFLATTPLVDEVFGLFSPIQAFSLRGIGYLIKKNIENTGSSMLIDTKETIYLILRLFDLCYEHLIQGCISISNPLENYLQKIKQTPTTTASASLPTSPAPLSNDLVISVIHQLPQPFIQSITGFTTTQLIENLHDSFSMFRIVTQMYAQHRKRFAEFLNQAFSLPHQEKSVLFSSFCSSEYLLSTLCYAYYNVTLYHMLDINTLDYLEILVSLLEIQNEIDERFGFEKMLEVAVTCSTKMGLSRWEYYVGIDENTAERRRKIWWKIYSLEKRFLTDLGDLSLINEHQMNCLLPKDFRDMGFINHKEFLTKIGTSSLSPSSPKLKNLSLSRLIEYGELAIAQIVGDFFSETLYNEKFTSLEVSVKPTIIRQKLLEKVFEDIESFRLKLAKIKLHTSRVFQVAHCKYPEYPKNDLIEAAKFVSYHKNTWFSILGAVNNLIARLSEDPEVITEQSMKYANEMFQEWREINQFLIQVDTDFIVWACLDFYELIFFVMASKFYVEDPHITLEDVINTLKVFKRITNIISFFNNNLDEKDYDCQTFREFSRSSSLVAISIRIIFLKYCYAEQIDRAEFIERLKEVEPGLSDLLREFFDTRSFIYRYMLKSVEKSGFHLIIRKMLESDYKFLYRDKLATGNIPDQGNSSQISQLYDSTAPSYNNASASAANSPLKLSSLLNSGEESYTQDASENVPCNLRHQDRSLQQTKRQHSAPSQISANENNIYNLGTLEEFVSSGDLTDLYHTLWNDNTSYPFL
Method: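 Universal 'all 10-mer' protein binding microarrays (Agilent AMADID 015681) probed with GST-tagged S. cerevisiae TFs (full-length or DBD) made by in vitro transcription/translation (PURExpress), about 100-200 nM. Bound TF was detected with fluorescent anti-GST. Each ungapped 8-mer (which stands for itself and its reverse complement) is scored by the PBM enrichment score (E-score), a modified Wilcoxon-Mann-Whitney statistic from -0.5 to +0.5, computed with the Universal PBM Analysis Suite. Scale: above 0.35 generally sequence-specific binding.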

Sequence	PBM E-score
CCGGAAGA	0.403
GTGCCTAA	-0.288
ACTGAGAA	-0.121
AATTTCCT	0.0149
CCTCCAGG	-0.269
CTCTTCTC	-0.18
AACTGTAG	-0.124
GGAAGCCA	0.0692
TAATCGGA	0.324
ACCGGACC	0.297
CCGCCCGG	0.407
CATCGGAC	0.143
CAGAACAA	0.0215
TACCCGAA	0.198
GTTCGGGA	0.233
CGGTGTAG	-0.0315
AGCTCTGC	-0.217
CAGCATGG	-0.00655
GAGGTGTA	-0.13
AAATCGGA	0.326
TGCGCCAA	0.053
CCCCCTAG	-0.342
CTTTTTTA	-0.0672
TCAACGCA	-0.0152
GGCGGGCA	0.219

Sequence	PBM E-score
ATTCCAGA	0.0594
ACGGGAAA	0.277
CCGGACAC	0.366
GGCAAACC	-0.147
CAGGCACA	-0.171
AAATAGTA	0.152
ACACCGGA	0.357
ACCTCAAG	-0.0979
AGCATCGA	-0.0594
CGTCCGTC	-0.0265
CAAGGGCA	-0.0651
GGACCGCA	0.243
CTAGGAAG	-0.214
CGTGGAAG	0.208
CTCAGACC	-0.0888
CCCAAACA	-0.0368
TCAACGAA	0.0322
ATGTCTAG	-0.064
ACTCGGAA	0.427
CAGATGCG	-0.126
ATCTGGGG	-0.109
ACGCGCAC	-0.111
CCGGGTCG	0.378
AGATTCCT	-0.088
GATCGGAA	0.424

Sequence	PBM E-score
CTGGAATC	0.02
GCGGAGAC	0.336
AACCGCGT	0.141
AGTGTCGA	0.0406
GGGAAGGA	-0.00585
CGACCTCC	0.208
CTGCCCCA	-0.045
GTCACGCA	-0.0717
CCGGGTGA	0.404
CGGGACAG	0.359
GACCCGGC	0.294
GCGACACA	-0.0561
ATAAGGTG	-0.0163
ATGACCAA	-0.0317
CGGGTCAA	0.387
AATTAGCA	0.103
GGTCCGAA	0.319
CAGAACGC	0.0429
TCCGGCAA	0.356
GATCCGCA	0.319
CACGTGGA	-0.0333
ATTACTAA	-0.0285
CGGACCCG	0.392
CGGGCGGA	0.383
AACACCCC	0.0302

Sequence	PBM E-score
GGCACTAA	0.156
TAGCGGAA	0.357
CCGTGTCA	0.24
CCGGGGGA	0.311
TGAGTCCA	-0.18
AGGAAATA	0.121
CTAGGACA	-0.0782
TCCTCGCA	-0.0258
ACCCGGAC	0.317
ATGTCCGG	0.375
ACTTCCGC	0.385
AAGCCGGA	0.392
AATACCCC	0.188
AGGGCGGA	0.285
GTAACGGA	0.397
CCGGGACC	0.413
AACCCTGT	-0.104
CAATCCGC	0.265
GTCCGGTA	0.181
GATCCGAA	0.365
ATAATACA	0.212
AGGCGCCG	0.161
CAAGGATC	-0.0745
TCTGGCAA	0.0125
ATATTCCC	0.266

Sequence	PBM E-score
CGATTCCC	0.181
CGGCGGCA	0.226
GCAAGCCC	-0.0061
CAGTGAGG	-0.309
AAAACTCT	-0.109
TGGCGTAA	-0.263
CGTGCTAG	-0.276
CCACTCTA	-0.0753
ATCGCGGA	0.282
CACCATAA	-0.109
AACGGATG	0.283
ACCACGGG	0.205
GTTCCTGA	-0.0384
GCGGCCGC	0.35
ACTCAGCC	-0.146
AGTCCCGA	0.147
CGCAAGAG	0.0334
AATCCCGC	0.333
AGCCCCAT	-0.0914
ACAGTTAC	-0.111
ATCCCAAA	0.0137
ATAGATTA	-0.0055
CGGAAGAC	0.393
ATCCGCCC	0.251
CGGAAGCC	0.416

Sequence	PBM E-score
GTTCCGGA	0.475
TACCGGCA	0.214
CGACCACA	-0.0427
GCCGTCGA	0.104
ATACGGAA	0.439
CACTCAAC	-0.0691
CCACGGAA	0.484
AACGGCTT	0.0106
TCCATCAA	0.0544
CCAACGGA	0.362
ACGCTTCG	0.00401
ATAACGGG	0.0143
ATGGAACA	-0.0996
TATTCTAA	0.0298
CTGCGTGC	-0.0812
ACGGAGTC	0.193
AATCCCTG	-0.0189
ACCAAAAG	-0.176
GCACGGCA	0.103
ACCTTTCT	-0.129
TAGGGTGA	0.00768
CGGAAGAG	0.365
CGGATCCA	0.413
CGCCGAGA	0.228
CGGAACTC	0.452

Sequence	PBM E-score
AGCGGGCC	0.057
TCCGTCGA	0.39
GGCCGGGA	0.39
AAAACCAA	-0.0135
GGTTTCGA	0.134
CCCGGGGC	0.338
AACGCGGA	0.358
ACAACGGT	-0.0457
AGCTGTTG	-0.0549
GCCGGAAA	0.42
ACCGATGG	-0.0565
GGCGGGAC	0.295
AAGCAAAG	-0.213
CTCGTAGC	-0.167
TTCCGCAA	0.404
ACTCCTGG	-0.134
CGACGGAG	0.331
CCCACCCA	0.073
TACTGATA	0.0935
GGAGATGA	0.094
ACGGAATC	0.465
CGGGATGC	0.311

Reference: the supplement of paper PMC3334620
